Experimental data from PubChem BioAssay (EPA / NIEHS).
Active and inactive are the calls of the source. How the source made its calls: active means hit-call score of the fitted dose curve at least 0.9, where 1 is the maximum; inactive means score below 0.9.

Read-out: Keratin 19 (KRT19), KRT19 (gene 3880)
Assay: LTEA_HepaRG_KRT19: Life Technologies and Expression Analysis (LTEA) Assay for Keratin 19 (KRT19) using HepaRG (AID 2283512)
Details: mRNA level, 48 h; actives raise or lower the signal
Description: LTEA_HepaRG is a cell based, multiplexed-readout assay that uses HepaRG, a human liver cell line, with measurements taken at 48 hours after chemical dosing on a 96-well plate.LTEA_HepaRG_KRT19 is one of 102 assay component(s) measured in the LTEA HepaRG cell culture assay. It is a marker of Cell proliferation, survival, death.Data from the assay component LTEA_HepaRG_KRT19 was analyzed into 1 endpoint. This assay endpoint, LTEA_HepaRG_KRT19, was analyzed with bidirectional fitting relative to DMSO as the negative control and baseline of activity. Using a type of inducible reporter, measures of mRNA induction for gain or loss-of-signal activity can be used to understand regulation of transcription factor activity. To generalize the intended target to other relatable targets, this assay endpoint is annotated to the filaments intended target family, where the subfamily is keratin.
A total of 1060 chemcials from the ToxCast library were tested in eight-point concentration-response experiments. Cell culture and cytotoxicity assays were conducted at Thermo Fisher Scientific's Custom Services facility (Madison, WI). A single lot of human HepaRG cells (Thermo Fisher Scientific, Frederick, MD) was used for the cell culture experiments. 96-well format collagen type I coated plates of human HepaRG cells were prepared using established methods. Briefly, cryopreserved HepaRG cells were thawed, plated at a density of approximately 100,000 cells/well in HepaRG Thaw, Plate, and General Purpose media (HPRG770, Thermo Fisher Scientific), and incubated for 48 hours. 0.5% DMSO was selected as vehicle control to balance the requisite need of DMSO in HepaRG cultures to maintain differentiation (for example, baseline metabolism, proportions of hepatocytes vs. cholangiocytes), while enabling further hepatic receptor pathway activation (for example, PXR and CAR) in response to chemical exposure. 48 hours after plating, the culture medium was replaced with HepaRG Serum-Free Incudtion Media. Cells were exposed to each test chemical in duplicate and maintained in CO2 incubators for another 48 hours. Chemical plates were thawed to room temperature and 200x concentrations of treatment groups were prepared. 8-point conentration-reponse curves were made with the highest exposure at 100 uM, followed by half-log dilutions, all in 0.5% DMSO. Each test plate contained variouse controls, induction positive controls (1mM phenobarbital), cytotoxicity positive controls ([…] aflatoxin B1), vehicle controls (0.5% DMSO), and total lysis controls (0.5% DMSO). Cell morphology images were taken using an Essen IncuCyte FLR automated microscope, with six 96-well plates imaged in about 24 minutes. Images were captured and exported and JPEG files. Spent culture media was transfered to black-well plates for the LDH assay, and remaining media was sorted at -80 C for later use. Cells were treated with RLT buffer and frozen until shipped for gene expression analysis. Total RNA was isolated from the cell suspension in 75 uL of Buffer RLT (Qiagen, Germantown, MD 20874) by Quintiles/Expression Analysis (Durham, NC) using a custom isolation procedure. Total RNA from each plate well was transferred to a preamplification plate. Fluidigm's 96.96 Dynamic ArrayTM (Fluidigm, Amsterdam, the Netherlands) technology was used for gene expression analyses by quantitative reverse transcription polymerase chain reaction (qRT-PCR, performed by Quintiles/Expression Analysis, Durham, NC)89. Standard TaqManTM Assays (Applied Biosystems/ThermoFisher Scientific, Foster City, CA) were used to assess the expression of 93 genes selected based on their selectivity and sensitivity to important hepatic receptors known to be modulated by environmental chemicals; importance in human hepatocyte functionality; and hepatotoxicity. […]

SMILES | outcome | AC50
CO[C@@H]1[C@H](OC(=O)NC(=O)CCl)CC[C@]2(CO2)[C@H]1[C@@]1(C)O[C@@H]1CC=C(C)C | inactive | –
C[N+](C)(C)CC1CO1 (stereo not given) | inactive | –
O=P(OCCCl)(OCCCl)OCCCl | inactive | –
COC(=O)Nc1nc2ccccc2[nH]1 | – | 7.44 µM (active)
O=C(Nc1ccccc1)c1ccccc1I | – | 22.6 µM (active)
CCCCC(CC)COC(=O)c1ccc(C(=O)OCC(CC)CCCC)c(C(=O)OCC(CC)CCCC)c1 (stereo not given) | inactive | –
CN(C)C(=O)Nc1ccc(Cl)cc1 | inactive | –
N#CC(Br)Br | inactive | –
CCCSC(=O)N(CCC)CCC | inactive | –
CC(C)(C)C(O)(CCc1ccc(Cl)cc1)Cn1cncn1 (stereo not given) | inactive | –
CCCCOC(=O)c1ccccc1C(=O)OCc1ccccc1 | inactive | –
Brc1ccc(Oc2ccccc2)cc1 | inactive | –
c1ccc2c(c1)-c1cccc3cccc-2c13 | inactive | –
Cc1ccc(N=C=O)cc1N=C=O | – | 23.9 µM (active)
C[C@]12C=CC3=C4CCC(=O)C=C4CC[C@H]3[C@@H]1CC[C@@H]2O | inactive | –
[As]#[In] | inactive | –
CCN(CC)CCO | inactive | –
O=C(Oc1ccc(Br)cc1)N1CCN2CCC1CC2 | inactive | –
CC(C)(OOC(C)(C)c1ccccc1)c1ccccc1 | inactive | –
Clc1ccc(C(c2ccc(Cl)cc2)C(Cl)Cl)cc1 | inactive | –

SMILES | outcome | AC50
Clc1ccc(Cl)c(Cl)c1 | inactive | –
Nc1ccc(Oc2ccc(N)cc2)cc1 | inactive | –
CCCCCCCCOC(=O)c1ccc(C(=O)OCCCCCCCC)c(C(=O)OCCCCCCCC)c1 | inactive | –
ClC1=C(Cl)[C@]2(Cl)[C@H]3[C@H]([C@@H]4C=C[C@H]3C4)[C@@]1(Cl)C2(Cl)Cl | inactive | –
Cc1ccc(N)cc1 | inactive | –
N#CC(Br)(Br)C(N)=O | inactive | –
CCOC(=O)[C@]1(c2ccccc2)Oc2ccccc2[C@@H]1N | inactive | –
Cc1cc(N=Nc2ccccc2C)ccc1N | – | 17.2 µM (active)
CCN(CC)N=O | inactive | –
O=Cc1ccco1 | inactive | –
[Cl-].[Cl-].[Hg+2] | – | 29.3 µM (active)
CCOc1cccc(C2(N3CCN(c4ccccc4)CC3)CCC(C)CC2)c1 (stereo not given) | inactive | –
O=C(N[C@H](c1ccccc1)[C@@H]1CN2CCC1CC2)c1c(Cl)ccc(C(F)(F)F)c1Cl | – | 12 µM (active)
Clc1ccccc1Cl | inactive | –
O=[N+]([O-])C(Br)(CO)CO | inactive | –
Nc1ccc(Cl)cc1N | – | 33.5 µM (active)
CS(=O)(=O)NC(=O)c1cc(Oc2ccc(C(F)(F)F)cc2Cl)ccc1[N+](=O)[O-] | inactive | –
OCCCBr | inactive | –
Oc1ccc2ccc3cccc4ccc1c2c34 | – | 8.53 µM (active)
ClCCOCCCl | inactive | –
